Screens: PubChem, National Center for Advancing Translational Sciences (NCATS)
IL-1B inflam inh = qHTS for Inhibitors of Inflammasome Signaling: IL-1-beta AlphaLISA Primary Screen; THP-1 LPS/ATP IL-1B secretion, AlphaLISA, 16 h; active compounds read low; activity change, % at 57.5 µM; 360,000 compounds, 4.7% hits; in the data active means activity change below about -50%; inconclusive means mostly about -30% to -49%
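Secreted IL-1B measured by AlphaLISA bead assay after 16 h compound exposure of THP-1 cells; compounds (final up to 57.5 uM) added 1 h before LPS (250 ng/mL) and ATP (1.25 mM) stimulation; lower signal means less secretion.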
ASM inhibitor = Inhibitors of Secretory Acid Sphingomyelinase (S-ASM): qHTS; Potency, µM (doses to about 57.5 µM), most hits filed as inhibitors; AID 504937, 2011; 340,000 compounds, 0.006% hits; placental ASM, HMU-PC fluorogenic substrate, 60 min
Target sequence (P17405 47-631 limits assumed): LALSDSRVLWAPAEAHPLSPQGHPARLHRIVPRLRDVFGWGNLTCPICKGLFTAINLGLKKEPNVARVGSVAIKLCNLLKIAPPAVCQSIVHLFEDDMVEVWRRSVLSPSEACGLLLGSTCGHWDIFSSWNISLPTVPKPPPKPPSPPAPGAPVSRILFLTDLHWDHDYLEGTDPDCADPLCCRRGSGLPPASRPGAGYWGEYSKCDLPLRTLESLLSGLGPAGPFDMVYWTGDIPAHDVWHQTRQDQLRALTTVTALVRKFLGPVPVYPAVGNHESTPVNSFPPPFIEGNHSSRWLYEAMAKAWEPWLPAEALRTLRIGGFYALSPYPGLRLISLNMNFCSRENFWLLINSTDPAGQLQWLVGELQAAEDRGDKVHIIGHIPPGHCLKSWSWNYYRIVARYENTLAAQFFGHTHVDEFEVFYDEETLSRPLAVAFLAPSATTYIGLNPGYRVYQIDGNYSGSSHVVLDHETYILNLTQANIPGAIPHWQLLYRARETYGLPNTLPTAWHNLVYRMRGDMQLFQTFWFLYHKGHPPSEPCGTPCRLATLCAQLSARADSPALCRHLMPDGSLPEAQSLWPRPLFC
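Human placenta-derived ASM enzyme was preincubated with compound for 10 minutes at room temperature, then given fluorogenic substrate HMU-PC0 (9 uM final) for 60 minutes at 37 °C; a pH 10 stop preceded fluorescence reading at Ex 386/Em 447 nm.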
TGFb inhibitor = qHTS for Inhibitors of TGF-b; HepG2 CAGA-GFP TGF-b/SMAD3 reporter, GFP fluorescence, 18 h; TGF-beta stimulated, 500 pg/mL final; 410,000 compounds, 1.2% hits; AID 588855, 2011; Potency, µM (highest dose often 46.1 µM), actives largely listed as inhibitors; further: nearly all actives have a fitted effect of over 65% in size
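GFP signal (ex488/em500-530) from TGF-beta-stimulated HEPG2 CAGA-GFP cells, 500 pg/mL final, 18 h at 37 degrees C in DMEM plus 1% FBS, normalized to unstimulated and DMSO-stimulated controls.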
TDP1 cell CPT = qHTS for Inhibitors of human tyrosyl-DNA phosphodiesterase 1 (TDP1): qHTS in cells in presence of CPT; 420,000 compounds, 12% hits; chicken DT40 Tdp1-/-;hTDP1 cells + 20 nM CPT, ATP luminescence, 48 h; AID 686979, 2013; Potency, µM (titrated, usually from 46.2 µM), most hits filed as inhibitors; further: nearly all actives have a fitted effect of over 55% in size
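Cell growth measured by CellTiter-Glo luminescence after a minimum 48 h, 37 C compound exposure with 20 nM CPT in Tdp1-knockout DT40 cells stably expressing hTDP1, seeded 400/well; qHTS titration format.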
HepG2 viability = qHTS for Inhibitors of TGF-b: Cytotox Counterscreen; 410,000 compounds, 0.76% hits; Potency, µM (series often up to 46.1 µM), actives largely listed as cytotoxic; HepG2 CAGA-GFP viability, ATP luminescence, 18 h
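CellTiter-Glo luminescence gave cytotoxicity after 18 hours at 37 degrees C. The cells were HepG2 CAGA-GFP in 1% FBS DMEM, stimulated with 500 pg/mL TGF-beta after compound addition. %Activity was normalised to no-cell wells (complete cell-killing) and DMSO (no toxicity), and curves were fitted and classified.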
DT40 TDP1 no CPT = qHTS for Inhibitors of human tyrosyl-DNA phosphodiesterase 1 (TDP1): qHTS in cells in absence of CPT | DT40 Tdp1-/- hTDP1 cells, no CPT, ATP luminescence, 48 h | Potency, µM (titrated, usually from 46.2 µM), most hits filed as inhibitors | 420,000 compounds, 15% hits; further: nearly all actives have a fitted effect of over 55% in size
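Chicken DT40 Tdp1-/- cells stably complemented with human TDP1 were seeded at 400 cells/well with DMSO in place of 20 nM camptothecin. After compound pinning, cells grew at least 48 hr at 37 °C; viability read by CellTiter-Glo luminescence.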
Hits are given with their value. Hits are enriched below; roughly 19% of the tested compounds scored in any of these assays. Unless noted, the call rests on the fitted dose curve; in most records, active means well fitted curve in the direction sought with a large enough effect; inconclusive means small, poorly fitted or top-dose-only effect, or another doubt; inactive means no such curve, though single readings can be large; an effect the other way counts as inactive or inconclusive.

Screening CC(=O)c1ccc(N2CCN(C(=O)Nc3ccc(C)cc3)CC2)cc1 returned IL-1B inflam inh inactive, ASM inhibitor inactive, TGFb inhibitor inactive, TDP1 cell CPT inconclusive, HepG2 viability inactive and DT40 TDP1 no CPT inconclusive.
For CC(=O)c1ccccc1NC(=O)c1ccc(N2CCCC2=O)cc1 the results were IL-1B inflam inh inconclusive, ASM inhibitor inactive, TGFb inhibitor inactive, TDP1 cell CPT inconclusive, HepG2 viability inactive and DT40 TDP1 no CPT inconclusive.
`CCOc1cc(/C=C2\CN(CC)C/C(=C\c3ccc(O)c(OCC)c3)C2=O)ccc1O` gave IL-1B inflam inh -104, ASM inhibitor inactive, TGFb inhibitor 5.6µM, TDP1 cell CPT 5.2µM, HepG2 viability 8.9µM and DT40 TDP1 no CPT 4.1µM.
For Cc1ccc(CSC2=Nc3ccccc3C3=NC(CC(=O)NCc4cccs4)C(=O)N23)c(C)c1 (stereo unspecified) the results were TGFb inhibitor inactive, TDP1 cell CPT 15µM, HepG2 viability inactive and DT40 TDP1 no CPT 21µM.
Screening COc1ccc(S(=O)(=O)N2CCN(CCOc3ccc(Br)cc3)CC2)cc1OC returned IL-1B inflam inh inactive, ASM inhibitor inactive, TGFb inhibitor inconclusive, TDP1 cell CPT inconclusive, HepG2 viability inactive and DT40 TDP1 no CPT 15µM.
Screening C[C@H](NC(=O)c1[nH]cnc1C(=O)N[C@H](C)c1ccccc1)c1ccccc1 returned IL-1B inflam inh inactive, ASM inhibitor inactive, TGFb inhibitor inactive, TDP1 cell CPT inconclusive, HepG2 viability inactive and DT40 TDP1 no CPT inconclusive.
For COc1ccc(NS(=O)(=O)c2cc(NC(=O)CCSc3ccccc3)ccc2OC)cc1 the results were IL-1B inflam inh inactive, ASM inhibitor inactive, TGFb inhibitor inactive, TDP1 cell CPT inconclusive, HepG2 viability inactive and DT40 TDP1 no CPT inconclusive.
CN(C(=O)CSC1=NCCS1)c1ccccc1 was read as IL-1B inflam inh inactive, ASM inhibitor inactive, TGFb inhibitor inactive, TDP1 cell CPT inactive, HepG2 viability inactive and DT40 TDP1 no CPT inactive.
CCn1cc(CN2CCCC(C(=O)Nc3cccc(-c4cc5ccccc5[nH]4)c3)C2)cn1 (stereo unspecified) was read as IL-1B inflam inh -81, ASM inhibitor inactive, TGFb inhibitor inconclusive, TDP1 cell CPT inactive, HepG2 viability inactive and DT40 TDP1 no CPT inconclusive.
Screening CC(=O)c1cc2c(cc1NC(=O)C1CC=CCC1C(=O)O)OCO2 (stereo unspecified) returned IL-1B inflam inh inactive, ASM inhibitor inactive, TGFb inhibitor inactive, TDP1 cell CPT inactive, HepG2 viability inactive and DT40 TDP1 no CPT inconclusive.
For Cc1cc(OCC(=O)Nc2ccncc2)c(C)cc1Br the results were IL-1B inflam inh inactive, ASM inhibitor inactive, TGFb inhibitor inactive, TDP1 cell CPT inconclusive, HepG2 viability inactive and DT40 TDP1 no CPT inactive.
`CCCC1/C(=N/O)CC(c2ccccc2)NC1c1ccccc1` (stereo unspecified) gave IL-1B inflam inh -97.8, ASM inhibitor inactive, TGFb inhibitor inactive, TDP1 cell CPT inconclusive, HepG2 viability inactive and DT40 TDP1 no CPT 4.11µM.
`CC(C)(C)C(=O)Nc1ccc(C(=O)N/N=C/c2ccccc2OC(=O)c2ccccc2)cc1` gave IL-1B inflam inh inactive, ASM inhibitor inactive, TGFb inhibitor inactive, TDP1 cell CPT 6.5µM, HepG2 viability inactive and DT40 TDP1 no CPT 7.3µM.
Screening CCCCC(c1nnnn1CC1CCCO1)N1CCN(c2ccccc2)CC1 (stereo unspecified) returned IL-1B inflam inh inactive, ASM inhibitor inactive, TGFb inhibitor inactive, TDP1 cell CPT inactive, HepG2 viability inactive and DT40 TDP1 no CPT inactive.
`COc1ccc(C=NN=C2c3ccccc3-c3ccccc32)cc1OC` gave IL-1B inflam inh inactive, ASM inhibitor inactive, TGFb inhibitor inactive, TDP1 cell CPT inconclusive, HepG2 viability inactive and DT40 TDP1 no CPT 23.1µM.
Screening COc1ccccc1NC(=O)/C(=C/c1ccncc1)NC(=O)c1ccccc1 returned IL-1B inflam inh inactive, ASM inhibitor inactive, TGFb inhibitor inactive, TDP1 cell CPT inactive, HepG2 viability inactive and DT40 TDP1 no CPT inactive.
`O=C(Nc1ccc(Br)cc1F)c1ncoc1-c1ccco1` gave TGFb inhibitor inactive, TDP1 cell CPT inactive, HepG2 viability inactive and DT40 TDP1 no CPT inactive.
Screening CCN1CCN(CCNC(=O)c2ccc(/C=C3/Sc4ccccc4N(Cc4ccccc4C)C3=O)cc2)CC1 returned IL-1B inflam inh inactive, ASM inhibitor inactive, TGFb inhibitor 17.8µM, TDP1 cell CPT inconclusive, HepG2 viability inactive and DT40 TDP1 no CPT inconclusive.
`Cc1cccc(CSc2nnc(CCNC(=O)OC(C)(C)C)o2)c1` gave ASM inhibitor inactive, TGFb inhibitor inactive, TDP1 cell CPT inactive, HepG2 viability inactive and DT40 TDP1 no CPT inconclusive.
`O=C(Oc1ccc(Br)cc1C(=O)/C=C/c1ccccc1F)c1ccco1` gave IL-1B inflam inh -98, ASM inhibitor inactive, TGFb inhibitor 16µM, TDP1 cell CPT 21µM, HepG2 viability inactive and DT40 TDP1 no CPT 16µM.
For CCOC(=O)c1ccc(CSC(=N)N)o1 the results were IL-1B inflam inh inactive, ASM inhibitor inactive, TGFb inhibitor inactive, TDP1 cell CPT 29.1µM, HepG2 viability inactive and DT40 TDP1 no CPT inconclusive.
Cc1cc(C)cc(N2CC(O)=C(c3nc4ccccc4c(=O)[nH]3)C2=N)c1 was read as IL-1B inflam inh inactive, ASM inhibitor inactive, TGFb inhibitor inactive, TDP1 cell CPT 13µM, HepG2 viability inactive and DT40 TDP1 no CPT 9.2µM.
`CCC(=O)c1ccc(N2CCN(C(=O)COc3ccccc3F)CC2)c(F)c1` gave IL-1B inflam inh inactive, ASM inhibitor inactive, TGFb inhibitor inactive, TDP1 cell CPT inconclusive, HepG2 viability inactive and DT40 TDP1 no CPT 13µM.
For COc1ccc(NC(=O)COc2ccc(N(C)S(=O)(=O)c3ccc(Cl)cc3)cc2)cc1OC the results were IL-1B inflam inh inactive, ASM inhibitor inactive, TGFb inhibitor inconclusive, TDP1 cell CPT 7.3µM, HepG2 viability inactive and DT40 TDP1 no CPT 4.6µM.
